# Experimental data published in PubChem BioAssay AID2685 (National Center for Advancing Translational Sciences (NCATS), 2010).
# The whole screen tested about 320,000 compounds, of which about 2,100 (0.66%) were called active. Roughly 53% stayed inconclusive and do not appear here. Calls come from the whole dose curve; as a rule, active = well fitted inhibition curve with a large enough effect in the signal ratio, with a control signal flat (not every such curve was filed as active); inconclusive = small, poorly fitted or top-dose-only effect, or effect the other way, or a change in a side signal; inactive = flat fitted curve, though single readings scatter; the % refers to the signal ratio. Only a selection was taken, and actives are over-represented in it overall.
# Experiment: qHTS Assay for Lipid Storage Modulators in Drosophila S3 Cells;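 for cell number change: cells counted by Cell Tracker Red CMTPX staining in the red channel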
# Conditions: BODIPY lipid droplet fluorescence, 18-24 h, cells fed with added oleic acid; cell number change: measured here: cell count max response; series mostly up to 46.1 µM
# How it was run: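 Laser-scanning cytometry quantifies lipid droplet accumulation (500–530 nm total intensity; droplet/cell object ratio) in oleic acid-fed (400 uM added) Drosophila S3 cells treated with a concentration series. 20 uM Triacsin C defined 100% inhibition.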
# Potency is the fitted concentration of half-maximal effect.
SMILES,Potency,cell number change [%]
Cc1ccc(S(=O)(=O)Nc2cccc(-c3ccc4nnc(C)n4n3)c2)s1,inactive,7.02
O=C(c1ccco1)N(Cc1ccc(Cl)cc1)C1CCS(=O)(=O)C1 (centres undefined),inactive,5.9
CCO[C@@H]1OC(C(=O)N2CCN(Cc3ccc4c(c3)OCO4)CC2)=C[C@H](c2csc3ccccc23)[C@H]1CCCO,inactive,-13
COc1ccc2[nH]c3c(=O)n(CCCC(=O)NC4CCC(C)CC4)c(=S)[nH]c3c2c1 (centres undefined),2.31 µM (active),6.49
O=C(CCn1nnc2ccccc21)OCC(=O)c1ccc([N+](=O)[O-])cc1,0.731 µM (active),5.65
CCC1Oc2ccccc2N(CC(=O)NC2CCCCC2)C1=O (centres undefined),inactive,2.82
COc1ccc(Cc2noc(CN3CCN(Cc4csc(C)n4)CC3)n2)cc1OC,inactive,3.13
COc1cccc(CN2CC(C(=O)NCCCn3cccn3)CCC2=O)c1 (centres undefined),inactive,0.348
Cc1ccc(C)c(NC(=O)CSc2nc(C)cc(C)c2C#N)c1,inactive,-1.26
Oc1[nH]c2ccccc2c1N=Nc1c(F)c(F)c(Cl)c(F)c1F,inactive,-0.455
COc1ccc(CNC(=O)c2ccc(Cl)c(S(=O)(=O)N3CCOCC3)c2)cc1OC,1.64 µM (active),-21
FC(F)(F)c1cccc(NC(=S)NCC(c2cccnc2)N2CCOCC2)c1 (centres undefined),inactive,-6.8
CC(CNC(=O)CN1C(=O)NC2(CCCCC2C)C1=O)c1ccccc1 (centres undefined),inactive,-0.107
CN(CCCN1CCOCC1)C(=O)c1cc(COc2c(F)cccc2F)on1,inactive,
COc1ccc(-n2ncc3c2CC(C)(C)CC3NC(=O)c2ccc(OC)o2)cc1 (centres undefined),inactive,-8.87
CC(=O)c1c2c3c(cccc3n(C)c1=O)C(=O)c1ccccc1-2,inactive,-3.04
COc1ccccc1NC(=O)c1sc(Cl)nc1C,inactive,1.65
COc1ccc(C)cc1N1CC(C(=O)Nc2ccccc2N2CCCCC2)CC1=O (centres undefined),1.03 µM (active),3.68
CCc1ccc(NC(=O)CCC(=O)Nc2nnc(C(F)(F)F)s2)cc1,inactive,24.4
CC(C)n1c(N)c(C#N)c2ccc([N+](=O)[O-])cc2c1=O,inactive,17.3
O=C(Nc1ccc2ccccc2c1)c1ccc(Cl)cc1,1.3 µM (active),-18.8
CNCC(=O)N1CCN(c2ncc(C(F)(F)F)cc2Cl)CC1,inactive,-11.3
CC(=O)Nc1ccc(-n2c(C)nc(=O)c(-c3ccccc3)c2C)cc1,13 µM (active),13.2

SMILES,Potency,cell number change [%]
Cc1ccc(NC(=S)NC(C)CCc2ccccc2)cc1C (centres undefined),inactive,23.4
COc1ccccc1-c1ccc(SCC(=O)NCc2ccc3c(c2)OCO3)nn1,inactive,
CCc1c(C)sc(NC(=O)c2cc(C(C)C)on2)c1C#N,inactive,4.86
COc1cc(/C=C2/C(=N)N3N=C(C)SC3=NC2=O)ccc1OS(=O)(=O)c1ccc(C)cc1,inactive,-5.04
Cc1nn(C(C)CC(=O)O)c(C)c1C (centres undefined),23.1 µM (active),
O=C(NC(Nc1nc2ccc([N+](=O)[O-])cc2s1)(C(F)(F)F)C(F)(F)F)c1cccnc1,inactive,-11
COc1cccc(C(=O)Nc2nnc(S(=O)(=O)N3CCCC3)s2)c1,4.11 µM (active),-14.5
Cc1ccccc1NC(=O)CN(C)S(=O)(=O)c1ccc2c(c1)n(C)c(=O)c(=O)n2C,18.4 µM (active),13.4
CCO[C@H]1OC(C(=O)N2CCN(C)CC2)=C[C@@H](C2CC2)[C@@H]1CCCO,inactive,
O=C(OCC#CCSc1nnc(-c2ccccc2)o1)c1cccs1,inactive,-0.992
COc1ccc(-c2cc(=O)c(C(=O)c3ccc(C)cc3)n[nH]2)cc1,inactive,14
Cn1ccs/c1=N\S(=O)(=O)c1ccc(Br)cc1,inactive,
COc1ccccc1N1CCN(C(=O)c2sc3nc4n(c(=O)c3c2C)CCC4)CC1,inactive,-21.5
Cc1cc(C)cc(C(=O)Oc2cc(C)[nH]c(=O)c2[N+](=O)[O-])c1,inactive,-7.31
COC(=O)C1CCN(C(=O)c2ccc(Cl)c(S(=O)(=O)NCc3cccnc3)c2)CC1,inactive,20.6
CNc1c(NS(=O)(=O)c2cc(OC)ccc2OC)c(=O)oc2ccccc12,inactive,-19.8
CCOC(=O)c1cc(-c2ccccc2)nn1Cc1cc(C)no1,inactive,-24
C=CCSc1nnc(NC(=O)C2CC(=O)N(Cc3ccc(C)cc3)C2)s1 (centres undefined),inactive,-7.78
Cc1cc2c3c(ccc(C)c3n1)N=CN2c1ccccc1,inactive,
O=C(Sc1ccccc1)c1cccc(Cn2cc(C(F)(F)F)ccc2=O)c1,inactive,1.6
S=C(NCCc1ccccc1)N1CCn2cccc2C1c1cccnc1 (centres undefined),inactive,-24.1
CCC(=O)N/N=C/c1ccc(-c2ccc([N+](=O)[O-])cc2)o1,inactive,3.62
